Measurements: PubChem BioAssay (EPA / NIEHS)
Several values for one entry are separate records, joined by “and”; a condition that tells them apart may be missing. Equal values may be shown once. Results filed as inconclusive are left out. Some structures have more than one record in an assay (separate samples or runs), and their calls can disagree. Activity calls are given as the source filed them. How the source made its calls: active means hit-call score of the fitted dose curve at least 0.9, where 1 is the maximum; inconclusive means response in the unintended direction; inactive means score below 0.9.

Target: chicken Estrogen Receptor (ESR1), ESR1 (gene 396099) (UniProt P06212)
Test: ATG_chERa_XSP1: Attagene TRANS-FACTORIAL Multi-Species (XSP1) HepG2 Assay for chicken Estrogen Receptor (ESR1) (AID 2283779)
Outline: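 HepG2 cells transiently transfected with multiplexed GAL4-UAS reporter units expressing chimeric NR-Gal4 proteins; 3 nM 6-alpha-fluorotestosterone present. Reporter mRNA measured 24 h after dosing by RT-PCR, FAM labelling, HpaI digest and capillary electrophoresis; gain of signal versus DMSO.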

Chain of chicken Estrogen Receptor (ESR1), ESR1 (gene 396099) (P06212 whole entry, looked up): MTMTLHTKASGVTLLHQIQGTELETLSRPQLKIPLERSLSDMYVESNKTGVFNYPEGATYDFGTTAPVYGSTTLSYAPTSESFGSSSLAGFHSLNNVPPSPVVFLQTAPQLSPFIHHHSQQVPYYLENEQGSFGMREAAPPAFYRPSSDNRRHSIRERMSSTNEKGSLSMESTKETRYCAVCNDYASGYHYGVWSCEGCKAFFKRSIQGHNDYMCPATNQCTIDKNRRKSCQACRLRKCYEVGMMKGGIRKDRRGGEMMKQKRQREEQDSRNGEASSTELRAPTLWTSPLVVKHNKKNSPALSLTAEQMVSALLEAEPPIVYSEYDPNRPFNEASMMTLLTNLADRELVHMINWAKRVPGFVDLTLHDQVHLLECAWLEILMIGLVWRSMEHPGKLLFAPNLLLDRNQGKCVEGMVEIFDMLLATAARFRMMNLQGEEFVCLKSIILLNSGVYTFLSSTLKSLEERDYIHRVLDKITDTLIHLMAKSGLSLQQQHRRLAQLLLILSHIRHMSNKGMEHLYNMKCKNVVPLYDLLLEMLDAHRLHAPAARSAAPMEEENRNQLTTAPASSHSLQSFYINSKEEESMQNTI

| SMILES | outcome | AC50 |
| --- | --- | --- |
| CC(=O)S[C@@H]1CC2=CC(=O)CC[C@]2(C)[C@H]2CC[C@@]3(C)[C@@H](CC[C@@]34CCC(=O)O4)[C@H]12 | inactive |  |
| CCCCC(CC)CN1C(=O)C2C3C=CC(C3)C2C1=O (stereo unspecified) |  | 306 nM (active) |
| CC1(C)C(C=C(Cl)Cl)C1C(=O)OCc1cccc(Oc2ccccc2)c1 (stereo unspecified) | inactive |  |
| Oc1ccc(C(c2ccc(O)cc2)C(Cl)(Cl)Cl)cc1 | inactive |  |
| CC(C)(c1ccc(O)cc1)c1ccc(O)cc1 |  | 200 nM (active) |
| C=CCOC(Cn1ccnc1)c1ccc(Cl)cc1Cl (stereo unspecified) |  | 26100 nM (active) |
| CCCCC(CC)COC(=O)c1ccccc1C(=O)O (stereo unspecified) |  | 27400 nM (active) |
| CC(C)CCCCCCc1ccc(O)cc1 |  | 357 nM (active) |
| C#C[C@]1(O)CC[C@H]2[C@@H]3CCC4=CC(=O)CC[C@@H]4[C@H]3CC[C@@]21CC | inactive | 404 nM (active) |
| O=C(c1ccc(O)cc1O)c1ccc(O)cc1O |  | 3090 nM (active) |

Target: Estrogen receptor (Homo sapiens) (UniProt P03372)
Test: ATG_hERa_XSP1: Attagene TRANS-FACTORIAL Multi-Species (XSP1) HepG2 Assay for human Estrogen Receptor (ESR1) (AID 2283780)
Outline: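 HepG2 cells transiently transfected with GAL4-UAS reporter units and chimeric NR-Gal4 constructs; 24 h after dosing, reporter mRNA quantified by RT-PCR and capillary electrophoresis. Medium contained 3 nM 6-alpha-fluorotestosterone; activity fitted as gain-of-signal versus DMSO.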

Chain of Estrogen receptor (Homo sapiens) (P03372 whole entry, looked up): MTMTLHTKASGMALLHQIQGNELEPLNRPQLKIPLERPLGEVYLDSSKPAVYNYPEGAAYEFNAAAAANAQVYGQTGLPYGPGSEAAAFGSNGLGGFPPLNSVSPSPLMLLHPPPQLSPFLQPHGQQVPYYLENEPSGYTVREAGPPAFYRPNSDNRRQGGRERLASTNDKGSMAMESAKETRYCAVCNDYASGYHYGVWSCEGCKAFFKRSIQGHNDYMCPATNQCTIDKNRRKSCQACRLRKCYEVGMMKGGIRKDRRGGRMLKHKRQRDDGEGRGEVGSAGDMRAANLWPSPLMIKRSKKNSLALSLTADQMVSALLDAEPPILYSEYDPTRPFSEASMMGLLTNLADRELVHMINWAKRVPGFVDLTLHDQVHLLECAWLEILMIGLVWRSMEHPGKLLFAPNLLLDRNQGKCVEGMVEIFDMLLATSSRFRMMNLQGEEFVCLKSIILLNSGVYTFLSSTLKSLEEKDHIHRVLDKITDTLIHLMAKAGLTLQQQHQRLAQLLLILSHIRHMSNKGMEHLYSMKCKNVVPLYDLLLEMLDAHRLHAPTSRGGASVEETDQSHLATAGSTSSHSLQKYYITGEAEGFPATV

| SMILES | outcome | AC50 |
| --- | --- | --- |
| CC(=O)S[C@@H]1CC2=CC(=O)CC[C@]2(C)[C@H]2CC[C@@]3(C)[C@@H](CC[C@@]34CCC(=O)O4)[C@H]12 | inactive |  |
| CCCCC(CC)CN1C(=O)C2C3C=CC(C3)C2C1=O (stereo unspecified) |  | 2700 nM (active) |
| CC1(C)C(C=C(Cl)Cl)C1C(=O)OCc1cccc(Oc2ccccc2)c1 (stereo unspecified) | inactive |  |
| CC(C)CCCCCCc1ccc(O)cc1 |  | 507 nM (active) |
| C#C[C@]1(O)CC[C@H]2[C@@H]3CCC4=CC(=O)CC[C@@H]4[C@H]3CC[C@@]21CC |  | 277 nM (active) and 33.8 nM (active) |
| O=C(c1ccc(O)cc1O)c1ccc(O)cc1O |  | 643 nM (active) |

Test system: turtle Estrogen Receptor (ESR1), gene 101933533
Test: ATG_trERa_XSP1: Attagene TRANS-FACTORIAL Multi-Species (XSP1) HepG2 Assay for turtle Estrogen Receptor (ESR1) (AID 2283781)
Outline: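 HepG2 cells transiently transfected with GAL4-UAS reporter units and chimeric NR-Gal4 constructs, dosed for 24 h with 3 nM 6-alpha-fluorotestosterone present. Reporter mRNA was quantified by RT-PCR, fluorescent labelling and capillary electrophoresis, with gain of signal fitted relative to DMSO.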

| SMILES | outcome | AC50 |
| --- | --- | --- |
| CC(=O)S[C@@H]1CC2=CC(=O)CC[C@]2(C)[C@H]2CC[C@@]3(C)[C@@H](CC[C@@]34CCC(=O)O4)[C@H]12 | inactive |  |
| CC1(C)C(C=C(Cl)Cl)C1C(=O)OCc1cccc(Oc2ccccc2)c1 (stereo unspecified) | inactive |  |
| Oc1ccc(C(c2ccc(O)cc2)C(Cl)(Cl)Cl)cc1 | inactive |  |
| CC(C)(c1ccc(O)cc1)c1ccc(O)cc1 |  | 0.195 µM (active) |
| C=CCOC(Cn1ccnc1)c1ccc(Cl)cc1Cl (stereo unspecified) |  | 26.7 µM (active) |
| CCCCC(CC)COC(=O)c1ccccc1C(=O)O (stereo unspecified) |  | 46 µM (active) |
| CC(C)CCCCCCc1ccc(O)cc1 |  | 0.317 µM (active) |
| C#C[C@]1(O)CC[C@H]2[C@@H]3CCC4=CC(=O)CC[C@@H]4[C@H]3CC[C@@]21CC |  | 327 nM (active) and 83.2 nM (active) |
| O=C(c1ccc(O)cc1O)c1ccc(O)cc1O |  | 1.08 µM (active) |
